Measurements reported in PubChem BioAssay (NCI).
About 83,000 compounds went through this panel and 20% of them were active in at least one assay; those are over-represented in the sample as a whole.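 Activity criterion: percent growth below 10, measured after cells in 96-well plates were exposed to a single compound concentration for 48 hours.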 The source made the active and inactive calls.

Columns and labels:
Assay in all cases: NCI-60 one-dose screen, 48 h (100 = growth as untreated, 0 = no growth, -100 = all killed)
Settings in all cases: 10 µM unless noted
NCI-H23 lung = tested on: NCI-H23 lung
NCI-H226 lung = tested on: NCI-H226 lung
NCI-H322M lung = tested on: NCI-H322M lung
HOP-62 NSCLC = tested on: HOP-62 NSCLC
NCI-H460 lung = tested on: NCI-H460 lung
HOP-92 NSCLC = tested on: HOP-92 NSCLC
NCI-H522 lung = tested on: NCI-H522 lung
A549/ATCC NSCLC = tested on: A549/ATCC NSCLC
786-0 renal = tested on: 786-0 renal
COLO 205 colon = tested on: COLO 205 colon
DU-145 prostate = tested on: DU-145 prostate
K-562 leukemia = tested on: K-562 leukemia
MALME-3M melanoma = tested on: MALME-3M melanoma
MDA-MB-231 breast = tested on: MDA-MB-231 breast
RXF 393 renal = tested on: RXF 393 renal
SF-268 CNS = tested on: SF-268 CNS
SF-295 CNS = tested on: SF-295 CNS
SF-539 CNS = tested on: SF-539 CNS
UACC-257 melanoma = tested on: UACC-257 melanoma
M14 melanoma = tested on: M14 melanoma

Measured: growth

O=C(CSc1nnc(-c2ccc(-c3nc4ccc(Cl)cc4[nH]3)cc2)o1)Nc1ccc(Cl)cc1
inactive: NCI-H322M lung 32.9% | HOP-92 NSCLC 14.7% | COLO 205 colon 45.3% | K-562 leukemia 11.2% | SF-295 CNS 27.6%
active: NCI-H23 lung -11.9% | NCI-H226 lung -38.2% | HOP-62 NSCLC -13.6% | NCI-H460 lung -75.8% | NCI-H522 lung -1.21% | A549/ATCC NSCLC -36.2% | 786-0 renal -39.5% | DU-145 prostate 6.16% | MALME-3M melanoma -23.8% | MDA-MB-231 breast -51.5% | RXF 393 renal -49% | SF-268 CNS 8.68% | SF-539 CNS -95.3% | UACC-257 melanoma 3.38% | M14 melanoma 1.01%

O=C1NC(=S)/C(=C/c2cn(-c3ccccc3)nc2-c2ccccc2)S1
inactive: NCI-H23 lung 12.5% | NCI-H226 lung 34.1% | NCI-H322M lung 31.7% | HOP-62 NSCLC 72.6% | HOP-92 NSCLC 13.7% | A549/ATCC NSCLC 17.7% | 786-0 renal 20.8% | COLO 205 colon 33.2% | DU-145 prostate 34.4% | K-562 leukemia 22.2% | MALME-3M melanoma 10.4% | MDA-MB-231 breast 39.5% | SF-268 CNS 36.4% | SF-295 CNS 17% | SF-539 CNS 22.5% | M14 melanoma 25%
active: NCI-H460 lung 9.19% | NCI-H522 lung -9.92% | RXF 393 renal 9.95% | UACC-257 melanoma 6.05%

CS(=O)(=O)Nc1cc(-c2ccc3ncnc(Nc4ccc(OCc5cccnc5)c(Cl)c4)c3c2)cnc1Cl
active: NCI-H23 lung -26.9% | NCI-H322M lung -2.48% | HOP-92 NSCLC -27.9% | NCI-H522 lung -4.01% | 786-0 renal 2.08% | COLO 205 colon -73.5% | K-562 leukemia 9.57% | MALME-3M melanoma -34.8% | MDA-MB-231 breast -57.9% | RXF 393 renal 0.962% | SF-295 CNS -14.9% | SF-539 CNS -38% | UACC-257 melanoma 1.79% | M14 melanoma 2.98%
inactive: NCI-H226 lung 23.8% | HOP-62 NSCLC 24.3% | NCI-H460 lung 35.2% | A549/ATCC NSCLC 45.6% | DU-145 prostate 16.5% | SF-268 CNS 14.6%
